These results are taken from PubChem BioAssay (Tox21).

Test [1] deals with Estrogen receptor beta (Homo sapiens) (UniProt Q92731). The experiment in a line: qHTS assay to identify small molecule antagonists of the estrogen receptor beta (ER-beta) signaling pathway (AID 1259378; active means well fitted inhibition curve with a large enough effect in the signal ratio in the repeat runs, not every such curve was filed as active; the % refers to the signal ratio; further: potency means the concentration at half of the fitted maximal effect). The method in brief:
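ER-beta-UAS-bla HEK293T cells in 2% charcoal-stripped FBS medium treated with compound plus 1nM final 17-beta-estradiol for 16 hr at 37C. Beta-lactamase reporter read by FRET substrate fluorescence after 2 hours at room temperature.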

Test [2] can be described thus: qHTS assay to identify small molecule antagonists of the estrogen receptor beta (ER-beta) signaling pathway - cell viability counter screen (AID 1259382). Further: nearly all actives have a fitted effect of over 55% in size. Further: potency means the concentration at half of the fitted maximal effect. On activity change, negative = cytotoxicity: series mostly up to about 92 µM. The method in brief:
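In this multiplexed counter screen, cells were seeded at 2,000 per well in medium with 2% charcoal-stripped FBS and incubated 6 hr before compound and 1nM final E2 were added. Sixteen hours later, ATP-based luminescence reported viability.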

Test [3] addresses Progesterone receptor (Homo sapiens) (UniProt P06401). Briefly: qHTS assay to identify small molecule agonists of the progesterone receptor (PR) signaling pathway (AID 1346784; calls by dose curve; further: nearly all actives have a fitted effect of over 30% in size). The gist of the method:
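Using charcoal-stripped serum (2%) to limit endogenous steroids, PR-UAS-bla HEK 293T cells received compounds for 16 hr at 37C after 6 hr plating; beta-lactamase FRET fluorescence was recorded following 2 hr substrate loading at room temperature.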

Test [4] shares this target. The experiment in a line: qHTS assay to identify small molecule antagonists of the progesterone receptor (PR) signaling pathway (AID 1346795; active means well fitted inhibition curve with a large enough effect in the signal ratio in the repeat runs, not every such curve was filed as active; the % refers to the signal ratio). The gist of the method: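 Inhibition of R5020-induced (1 nM final) beta-lactamase reporter signal in PR-UAS-bla HEK293T cells was scored by FRET fluorescence after overnight (16 hr) compound treatment.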
A short description of test [5]: qHTS assay to identify small molecule antagonists of the progesterone receptor (PR) signaling pathway - cell viability counter screen (AID 1346798). Further: nearly all actives have a fitted effect of over 50% in size. Further: potency means the concentration at half of the fitted maximal effect. On activity change, negative = cytotoxicity: series mostly up to about 92 µM. The gist of the method:
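ATP content as viability readout: CellTiter-Glo luminescence, 30 min room temperature, in PR-UAS-bla HEK293T cells after 16 hr compound/R5020 treatment at 37C and 5% CO2.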

The nature of test [6]: qHTS assay to identify small molecule agonists of the progesterone receptor (PR) signaling pathway - cell viability counter screen (AID 1346799; calls by dose curve; further: nearly all actives have a fitted effect of over 45% in size; further: potency means the concentration at half of the fitted maximal effect). The gist of the method:
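Cytotoxicity in PR-bla HEK293T cells: 16 h compound, 37C; CellTiter-Glo added post-FRET read; luminescence after 30 min RT.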

Test [7] can be described thus: qHTS assay to identify small molecule antagonists of the TGF-beta/Smad signaling pathway - cell viability counter screen (AID 1346824). Further: nearly all actives have a fitted effect of over 50% in size. The method in brief: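 SBE-bla HEK 293T cells, incubated overnight, then compound plus 0.25 ng/mL TGF-beta1 (stock added) for 5 hr at 37 C. Viability was read in the same wells by CellTiter-Glo luminescence after 30 min at room temperature.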

The nature of test [8]: qHTS assay to identify small molecule agonists of the TGF-beta/Smad signaling pathway - cell viability counter screen (AID 1346829). Further: top concentration of the series differs between compounds; nearly all actives have a fitted effect of over 45% in size. The method in brief: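 HEK 293T SBE-bla line, 5 hr compound exposure at 37 C, multiplexed CellTiter-Glo viability read by luminescence.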
Test [9] is described as follows: qHTS assay to identify small molecule agonists of the TGF-beta/Smad signaling pathway (AID 1346859; active means well fitted activation curve with a large enough effect in the signal ratio in the repeat runs, not every such curve was filed as active; the % refers to the signal ratio; further: series mostly up to about 77 µM). The gist of the method:
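Stable Smad binding element-beta-lactamase HEK 293T cells; 5 hr compound exposure at 37 C under 5% CO2; 2 hr room-temperature substrate step; fluorescence excited at 405 nm, collected at 460 nm and 530 nm.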

Test [10] addresses Thyrotropin-releasing hormone receptor (Homo sapiens) (UniProt P34981). Briefly: qHTS assay to identify small molecule antagonists of the thyrotropin-releasing hormone receptor (TRHR) signaling pathway (AID 1346877; active means well fitted inhibition curve with a large enough effect in the repeat runs, not every such curve was filed as active; further: potency means the concentration at half of the fitted maximal effect; on activity, negative = inhibition: series mostly up to about 51 µM). The gist of the method:
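Following an 18 h incubation at 37 °C and a 2 h calcium dye load, TRHR-HEK293 cells were exposed to compound (5 min, room temperature) and challenged with TRH, 1 nM final.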

Test [11] has the same target. The experiment in a line: qHTS assay to identify small molecule agonists of the thyrotropin-releasing hormone receptor (TRHR) signaling pathway (AID 1346891; calls by dose curve;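 further: HEK293 cells expressing TRHR with calcium dye readout; series mostly up to about 58 µM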). The gist of the method:
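In 1536-format, 1500 TRHR-Hek293 cells per well grew 18 h, took up calcium dye for 2 h at 37 °C, received compound, and were read kinetically; 15-point titrations, triplicates.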

Test [12] in a line: Human pregnane X receptor (PXR) small molecule agonists, qHTS cell viability counter screen (AID 1346977). Further: nearly all actives have a fitted effect of over 50% in size. Further: potency means the concentration at half of the fitted maximal effect. The gist of the method: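 Readout is CellTiter-Fluor fluorescence from PXR-Luc HepG2 cells. Plated cells rested 5hr, then were treated with compounds for 24hr at 37C and 5% CO2, with reagent present during the last hour.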
Test [13] concerns the target Estrogen receptor (Homo sapiens) (UniProt P03372). Briefly: qHTS assay to identify small molecule agonists of the estrogen receptor alpha (ER-alpha) signaling pathway in the presence of an antagonist (AID 1259383; calls by dose curve; further: top concentration of the series differs between compounds; nearly all actives have a fitted effect of over 15% in size). The gist of the method:
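Stably transfected VM7Luc4E2 reporter cells, kept 5 days in charcoal-stripped serum, received ICI-182,780 at 10.0nM final before compound addition. Following 22hr incubation at 37C and 5% CO2, luciferase signal was read by luminescence.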

Test [14] is described as follows: qHTS assay to identify small molecule agonists or antagonists of the thyroid stimulating hormone receptor (TSHR) signaling pathway - wild type cell line counter screen (AID 1259384; calls by dose curve). The method in brief: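 Wild-type Hek293 cells, 800/well, 18 h at 37C, then compound with Ro20-1724 for 30 min RT. cAMP by HTRF (cAMP-d2/anti-cAMP cryptate), 1 h RT, fluorescence read. 15 concentrations, triplicates.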

Test [15] addresses Thyrotropin receptor (Homo sapiens) (UniProt P16473). The experiment in a line: qHTS assay to identify small molecule antagonists of the thyroid stimulating hormone receptor (TSHR) signaling pathway (AID 1259385; calls by dose curve; further: nearly all actives have a fitted effect of over 20% in size). The gist of the method:
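TSHR-HEK293 cells (800/well) plated 18 h, then compounds with Ro20-1724 and TSH at 1.5 ng/mL final, 30 min at room temperature. cAMP quantified by HTRF (cAMP-d2/anti-cAMP-cryptate, 1 h); 15 concentrations in triplicate.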

Test [16] in a line: qHTS assay to identify small molecule agonists of the estrogen receptor beta (ER-beta) signaling pathway - cell viability counter screen (AID 1259380). Further: nearly all actives have a fitted effect of over 30% in size. Further: potency means the concentration at half of the fitted maximal effect. The method in brief:
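CellTiter-Glo read, 30 min RT, same wells as bla assay; cells ER-beta-UAS-bla HEK293T; 16 hr compound, 37C; medium 2% charcoal-stripped FBS.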

Test [17] is described as follows: qHTS assay to identify small molecule agonists of the estrogen receptor alpha (ER-alpha) signaling pathway in the presence of an antagonist - cell viability counter screen (AID 1259386).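 Further: series mostly up to about 92 µM; cells exposed to compounds for 22 h at 37 °C before the viability read; nearly all actives have a fitted effect of over 30% in size.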 The gist of the method:
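Viability counter screen using VM7Luc4E2 (full-length ER-alpha, four ERE-luciferase). The cells were treated with compounds alongside ICI-182,780 10.0nM for 22hr, and live-cell protease fluorescence was quantified with CellTiter-Fluor.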

Test [18] can be described thus: qHTS assay to identify small molecule agonists of the androgen receptor (AR) signaling pathway in the presence of an antagonist - cell viability counter screen (AID 1259379). Further: nearly all actives have a fitted effect of over 25% in size. Further: potency means the concentration at half of the fitted maximal effect.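 On activity change, negative = cytotoxicity: MDA-kb2 human breast cancer cells carrying an MMTV luciferase reporter; series mostly up to about 92 µM.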 The gist of the method:
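Seed MDA-kb2 at 3,000 cells/well; incubate 5 hr, 37C, 0% CO2. Add nilutamide to 3.0uM final, then pin compounds at 15 concentrations. Incubate 16 hr. Add CellTiter-Fluor at 15 hr, read fluorescence after 1 hr.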

For test [19], the target named is Androgen receptor (Homo sapiens) (UniProt P10275). Briefly: qHTS assay to identify small molecule agonists of the androgen receptor (AR) signaling pathway in the presence of an antagonist (AID 1259381; calls by dose curve; further: nearly all actives have a fitted effect of over 15% in size). The gist of the method:
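Test compounds at 15 concentrations were incubated for 16hr with MDA-kb2 reporter cells in presence of 3.0uM nilutamide (final). Signal: ONE-Glo luciferase luminescence.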

Values joined by “and” are separate entries in the source; they are usually repeats but may differ in a detail not shown here. Equal entries are not always repeated. Records with an inconclusive call do not appear. Some compounds were tested as several samples or in several runs, with calls that do not always agree. Active and inactive are the calls of the source. Unless noted, the call rests on the fitted dose curve; in most records, active means well fitted curve in the direction sought with a large enough effect in the repeat runs; inconclusive means weak or mixed curves; inactive means no such curve, though single readings can be large; an effect the other way counts as inactive or inconclusive.
On the % scale 0 is the no-effect control and ±100 the full control effect.

Chain of Estrogen receptor (Homo sapiens) (P03372 whole entry, looked up): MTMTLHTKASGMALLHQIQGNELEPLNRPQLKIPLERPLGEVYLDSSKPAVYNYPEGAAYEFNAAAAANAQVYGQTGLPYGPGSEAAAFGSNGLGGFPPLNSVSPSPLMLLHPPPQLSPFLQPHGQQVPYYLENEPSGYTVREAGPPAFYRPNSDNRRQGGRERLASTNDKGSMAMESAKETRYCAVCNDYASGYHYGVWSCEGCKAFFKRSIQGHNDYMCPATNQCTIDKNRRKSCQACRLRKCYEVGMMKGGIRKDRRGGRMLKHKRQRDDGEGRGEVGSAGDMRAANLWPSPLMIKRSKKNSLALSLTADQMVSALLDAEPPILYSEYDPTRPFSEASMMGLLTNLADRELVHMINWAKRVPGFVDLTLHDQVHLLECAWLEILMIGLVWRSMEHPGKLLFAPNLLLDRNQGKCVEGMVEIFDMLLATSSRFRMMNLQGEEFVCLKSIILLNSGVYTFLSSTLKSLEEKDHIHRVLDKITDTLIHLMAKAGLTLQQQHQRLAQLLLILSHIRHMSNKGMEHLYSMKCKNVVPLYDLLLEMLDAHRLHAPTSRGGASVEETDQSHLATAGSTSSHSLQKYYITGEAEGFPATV
Chain of Thyrotropin-releasing hormone receptor (Homo sapiens) (P34981 whole entry, looked up): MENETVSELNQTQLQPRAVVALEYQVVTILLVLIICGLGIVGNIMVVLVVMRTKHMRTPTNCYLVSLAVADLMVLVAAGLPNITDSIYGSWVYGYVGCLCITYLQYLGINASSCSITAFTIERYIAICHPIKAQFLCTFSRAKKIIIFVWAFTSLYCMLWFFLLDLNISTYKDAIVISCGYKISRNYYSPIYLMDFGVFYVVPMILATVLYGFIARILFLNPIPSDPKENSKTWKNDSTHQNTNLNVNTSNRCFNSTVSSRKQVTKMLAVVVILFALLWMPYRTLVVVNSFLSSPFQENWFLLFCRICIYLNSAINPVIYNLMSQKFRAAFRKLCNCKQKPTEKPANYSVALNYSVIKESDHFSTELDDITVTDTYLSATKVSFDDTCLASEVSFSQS
Chain of Thyrotropin receptor (Homo sapiens) (P16473 whole entry, looked up): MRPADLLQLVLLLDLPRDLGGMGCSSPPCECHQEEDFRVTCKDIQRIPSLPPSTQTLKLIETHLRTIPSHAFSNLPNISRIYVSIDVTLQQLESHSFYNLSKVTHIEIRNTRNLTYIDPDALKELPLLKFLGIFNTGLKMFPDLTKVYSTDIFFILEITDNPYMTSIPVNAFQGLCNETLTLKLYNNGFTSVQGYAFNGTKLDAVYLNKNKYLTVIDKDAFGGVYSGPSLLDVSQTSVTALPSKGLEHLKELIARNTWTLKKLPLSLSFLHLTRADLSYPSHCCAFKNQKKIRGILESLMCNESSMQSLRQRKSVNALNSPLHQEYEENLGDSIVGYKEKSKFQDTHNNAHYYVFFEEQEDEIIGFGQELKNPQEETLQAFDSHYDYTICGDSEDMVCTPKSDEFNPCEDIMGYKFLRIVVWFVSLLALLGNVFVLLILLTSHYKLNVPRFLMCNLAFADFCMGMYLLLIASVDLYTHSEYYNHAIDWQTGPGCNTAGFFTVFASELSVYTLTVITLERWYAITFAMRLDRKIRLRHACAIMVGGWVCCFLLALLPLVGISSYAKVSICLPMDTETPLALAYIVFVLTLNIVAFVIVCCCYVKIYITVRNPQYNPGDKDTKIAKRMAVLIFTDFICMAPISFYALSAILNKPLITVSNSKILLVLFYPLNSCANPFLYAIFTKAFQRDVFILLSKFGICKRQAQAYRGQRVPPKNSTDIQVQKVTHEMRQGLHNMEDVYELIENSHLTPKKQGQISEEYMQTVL
Chain of Progesterone receptor (Homo sapiens) (P06401 whole entry, looked up): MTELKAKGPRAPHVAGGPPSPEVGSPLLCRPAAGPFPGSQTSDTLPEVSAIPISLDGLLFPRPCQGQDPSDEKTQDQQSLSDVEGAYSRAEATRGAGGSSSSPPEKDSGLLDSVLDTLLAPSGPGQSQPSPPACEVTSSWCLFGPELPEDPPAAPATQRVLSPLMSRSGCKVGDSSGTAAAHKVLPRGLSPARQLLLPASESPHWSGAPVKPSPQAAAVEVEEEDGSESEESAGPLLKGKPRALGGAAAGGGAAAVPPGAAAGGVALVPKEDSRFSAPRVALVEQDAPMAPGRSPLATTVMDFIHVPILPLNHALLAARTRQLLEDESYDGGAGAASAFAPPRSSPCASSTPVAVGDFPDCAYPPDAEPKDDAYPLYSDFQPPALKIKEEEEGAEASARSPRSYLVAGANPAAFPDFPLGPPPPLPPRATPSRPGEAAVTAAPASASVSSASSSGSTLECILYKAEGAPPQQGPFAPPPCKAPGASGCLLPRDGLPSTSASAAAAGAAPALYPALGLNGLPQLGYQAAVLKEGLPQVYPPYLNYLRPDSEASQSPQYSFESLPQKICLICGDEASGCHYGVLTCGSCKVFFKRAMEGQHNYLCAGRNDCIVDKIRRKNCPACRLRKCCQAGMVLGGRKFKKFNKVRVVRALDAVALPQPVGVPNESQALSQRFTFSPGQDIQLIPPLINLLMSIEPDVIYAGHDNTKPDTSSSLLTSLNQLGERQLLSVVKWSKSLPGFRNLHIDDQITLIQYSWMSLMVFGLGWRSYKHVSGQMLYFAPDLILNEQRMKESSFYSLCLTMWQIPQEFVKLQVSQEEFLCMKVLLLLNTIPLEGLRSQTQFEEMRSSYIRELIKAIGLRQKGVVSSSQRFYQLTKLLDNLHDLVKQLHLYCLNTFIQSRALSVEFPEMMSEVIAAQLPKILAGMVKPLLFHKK
Chain of Estrogen receptor beta (Homo sapiens) (Q92731 whole entry, looked up): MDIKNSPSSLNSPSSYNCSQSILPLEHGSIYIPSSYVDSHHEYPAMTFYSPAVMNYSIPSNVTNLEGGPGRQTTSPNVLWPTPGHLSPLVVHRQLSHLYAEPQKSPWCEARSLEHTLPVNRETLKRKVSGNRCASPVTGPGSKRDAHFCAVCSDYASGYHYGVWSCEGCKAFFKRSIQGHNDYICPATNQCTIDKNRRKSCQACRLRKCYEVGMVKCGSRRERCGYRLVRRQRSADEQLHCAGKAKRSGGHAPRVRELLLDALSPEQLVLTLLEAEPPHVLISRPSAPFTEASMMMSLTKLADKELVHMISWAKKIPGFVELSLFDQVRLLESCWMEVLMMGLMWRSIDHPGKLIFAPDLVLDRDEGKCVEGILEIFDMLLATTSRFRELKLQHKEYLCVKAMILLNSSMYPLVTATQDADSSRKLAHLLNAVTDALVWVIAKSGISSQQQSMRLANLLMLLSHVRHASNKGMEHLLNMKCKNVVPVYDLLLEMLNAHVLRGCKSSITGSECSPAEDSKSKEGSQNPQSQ
Chain of Androgen receptor (Homo sapiens) (P10275 whole entry, looked up): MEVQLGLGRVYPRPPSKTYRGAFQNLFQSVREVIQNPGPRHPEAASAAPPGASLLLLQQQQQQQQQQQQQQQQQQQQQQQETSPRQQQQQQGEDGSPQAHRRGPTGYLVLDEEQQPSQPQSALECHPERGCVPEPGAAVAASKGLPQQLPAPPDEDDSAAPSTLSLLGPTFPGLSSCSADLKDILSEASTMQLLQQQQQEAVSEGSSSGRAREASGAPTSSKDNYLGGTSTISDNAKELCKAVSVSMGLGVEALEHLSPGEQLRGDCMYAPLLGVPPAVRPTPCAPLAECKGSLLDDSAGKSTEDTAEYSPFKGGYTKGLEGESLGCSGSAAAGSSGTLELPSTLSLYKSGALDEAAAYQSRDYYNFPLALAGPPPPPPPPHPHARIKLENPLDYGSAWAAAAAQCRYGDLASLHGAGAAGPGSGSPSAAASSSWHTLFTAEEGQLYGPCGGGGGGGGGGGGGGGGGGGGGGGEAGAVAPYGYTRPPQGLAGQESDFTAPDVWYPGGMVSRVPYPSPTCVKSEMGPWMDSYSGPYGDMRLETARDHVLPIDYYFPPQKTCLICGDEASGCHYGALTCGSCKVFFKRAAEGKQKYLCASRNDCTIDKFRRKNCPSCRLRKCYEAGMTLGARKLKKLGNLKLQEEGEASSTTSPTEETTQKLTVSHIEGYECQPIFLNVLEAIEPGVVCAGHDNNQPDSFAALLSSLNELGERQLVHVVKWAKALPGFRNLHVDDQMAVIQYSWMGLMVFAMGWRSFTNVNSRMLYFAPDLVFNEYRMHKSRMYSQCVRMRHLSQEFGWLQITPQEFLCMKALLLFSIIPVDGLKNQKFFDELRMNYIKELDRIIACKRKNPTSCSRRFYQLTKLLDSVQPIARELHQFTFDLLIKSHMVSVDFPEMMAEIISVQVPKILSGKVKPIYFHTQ

With `O=C1C(c2[nH]c3ccc(S(=O)(=O)O)cc3c2O)=Nc2ccc(S(=O)(=O)O)cc21`, the Potency entry in test [1], in test [2], in test [3], in [4], in test [5] and in test [6] was “inactive” in each case. Besides, the Potency entry in [7], in [8], in test [9], in [10] and in [12] was “inactive” each time. The molecule was classed as inactive in [11].

As for `c1ccc(C(O[C@@H]2CCCN(CCc3ccc4c(c3)OCO4)C2)c2ccccc2)cc1`, the figures for the Potency in test [1] and in test [12] were 48.6 µM (active) and 61.1 µM (active), respectively. In addition, the Potency result in [13], in [15], in test [3], in [5], in [7] and in test [8] was “inactive” in each case. In addition, the Potency result in [9] and in [10] was “inactive” throughout. Further, the outcome in test [14] and in [11] was inactive.

Consider `OC1CCC(C2CCCCC2)CC1` (stereo not drawn), for which the Potency result in [1], in [16], in [2], in [13], in [15] and in [17] was “inactive” each time. In addition, the Potency result in test [3], in test [5], in test [6], in test [7], in [8] and in test [9] was “inactive” each time. The Potency entry in test [10] and in test [12] was “inactive” each time. Also, the molecule was called inactive in test [14] and in test [11].

Turning to `CC(=O)[C@H]1CC[C@H]2[C@@H]3CCC4=CC(=O)CC[C@]4(C)[C@H]3CC[C@]12C`, the Potency is 60.8 µM (active) in test [18]; 54.2 µM (active) and 61.1 µM (active) in [16]; 54.2 µM (active) and 61.1 µM (active) in test [2]; 54.2 µM (active) in test [5]; 60.8 µM (active) in test [6]. In addition, the Potency entry in [13], in test [17] and in test [12] was “inactive” each time. In addition, the molecule was classed as inactive in test [14].

On to `CC(C)=CCNc1ncnc2c1ncn2[C@@H]1O[C@H](CO)[C@@H](O)[C@H]1O`, for which the Potency result in [18], in test [13], in [15], in [17], in test [3] and in [4] was “inactive” each time. In addition, the Potency entry in test [5], in [9] and in test [10] was “inactive” each time. In addition, the figures for the Potency in test [16], in [2] and in test [12] were 13.3 µM (active), 11.9 µM (active) and 13.3 µM (active), respectively. In addition, the result in test [19], in test [14] and in [11] was inactive.

For `O=C1c2ccccc2C(=O)N1SC1CCCCC1`, the Potency result in [1], in test [13], in [15], in [17], in test [3] and in [4] was “inactive” throughout. For the same molecule, the Potency result in test [5], in test [7], in test [8], in test [9] and in test [12] was “inactive” each time. Besides, the Potency in test [16] was 54.5 µM (active); in test [10], 30.1 µM (active) and inactive. Also, the outcome in test [14] and in test [11] was inactive.

In the case of `c1ccc(SSc2ccccc2)cc1`, the Potency entry in test [1], in [18], in test [2], in [13], in [17] and in [5] was “inactive” in each case. Also, the Potency result in [6], in [7], in test [8], in [10] and in test [12] was “inactive” in each case. The outcome in test [11] was inactive.

`C[C@H]1NCc2cc(-c3ccc4c(=O)c(C(=O)O)cn(C5CC5)c4c3OC(F)F)ccc21`: the activity change, negative = cytotoxicity in test [18] was -2.32% [at 19 µM] (inactive); in test [16], -4.82% [at 19 µM] (inactive); in [2], 2.92% [at 19 µM] (inactive); in test [17] it was 1.35% [at 19 µM] (inactive); in test [5], -2.19% [at 18.9 µM] (inactive); in [6], -10.9% [at 19 µM] (inactive). The activity change, negative = cytotoxicity in test [8] was 0.347% [at 15.8 µM] (inactive); in [12], 2.7% [at 19 µM] (inactive). In addition, the activation in test [13] was -0.399% [at 19 µM] (inactive); in [3] it was -1.22% [at 19 µM] (inactive); in test [9], -4.87% [at 15.8 µM] (inactive); in test [11], 0.004% [at 11.8 µM] (inactive). For the same molecule, the cAMP activity change in test [14] was -2.09% [at 18.9 µM] (inactive). The activity change, negative = inhibition was 6.84% [at 19 µM] (inactive) in [15] and 2.98% [at 18.9 µM] (inactive) in test [4]. For the same molecule, the viability change, negative = cytotoxic in [7] was -2.18% [at 15.8 µM] (inactive). In addition, the activity, negative = inhibition in test [10] is 5.68% [at 10.5 µM] (inactive).
